Reference: PubChem BioAssay (NCI)
This is part of a sample that, as a whole, favours compounds with a hit. Of some 79,000 tested, about 15% had one in any assay. Calls of active or inactive are those of the source. Rule as the data show it: active = growth inhibition above about 70%; inactive = the rest. Where a SMILES comes first, the peptide text is derived from it. Bridges are numbered along the chain shown (N, C = ends). [ ]: non-standard residue; d: D form. The star is where a group is joined. ξ: configuration not given here. ξNMePhe(4-NMe2) = CNC(Cc1ccc(N(C)C)cc1)C(=O)O; Picolinoyl(3-OH) = O=C(c1ncccc1O)*; ξPip(4-oxo) = O=C1CCNC(C(=O)O)C1; Phg = N[CH](C(=O)O)c1ccccc1; Abu = CC[CH](N)C(=O)O

Experiment: NCI Yeast Anticancer Drug Screen. Data for the bub3 strain (AID 167)
Conditions: S. cerevisiae bub3 mutant strain, at 50.0 µM, stronger effect = higher value
Description: Growth inhibition of yeast strains with defined genetic alterations is measured as a screen for potential anti-cancer activity. Selected strains with alterations in DNA damage repair or cell cycle control were exposed to compounds and growth inhibition was measured relative to vehicle treated controls. The strain used in this assay is bub3

| SMILES | growth inhibition |
| --- | --- |
| Cc1ccc(CCCC(=O)O)c(C)c1 | 28.9% (inactive) |
| Nc1ncnc2[nH]ncc12 | 4.7% (inactive) |
| Cc1ccc(/C(C#N)=C/c2ccc3c(c2)OCO3)cc1 | 47.8% (inactive) |
| O=C(O)COCC(=O)O | 5.85% (inactive) |
| NC(=O)NC(=O)c1ccc(Cl)cc1 | -1.05% (inactive) |
| O=C(CN1CCNCC1)N1CCOCC1 | -16.7% (inactive) |
| O=C1c2ccccc2C(=O)c2c1ccc(C(=O)O)c2[N+](=O)[O-] | 19.7% (inactive) |
| COCCOCCCl | -6.5% (inactive) |
| CC(=O)OCCO | -41.8% (inactive) |
| CCCC[P+](c1ccccc1)(c1ccccc1)c1ccccc1 | 33.1% (inactive) |
| CN(C)CCN(Cc1ccccc1)c1ccccc1 | -20.8% (inactive) |
| COc1cc(/C=C/C(=O)c2ccccc2)cc(OC)c1OC | -18.1% (inactive) |
| CC(=O)Cc1cc(-c2cc(CC(C)=O)[nH]n2)n[nH]1 | -5.45% (inactive) |
| O=S(=O)(O)c1ccc(O)c2ccccc12 | 11.7% (inactive) |
| CCC1NC(=O)C(NC(=O)c2ncccc2O)C(C)OC(=O)C(c2ccccc2)NC(=O)C2CC(=O)CCN2C(=O)C(Cc2ccc(N(C)C)cc2)N(C)C(=O)C2CCCN2C1=O (stereo not given) (tested in a mixture with another compound) ({Picolinoyl(3-OH)}-T[Abu]P[ξNMePhe(4-NMe2)][ξPip(4-oxo)][Phg]; ester 1-C; configuration not given here) | 9.45% (inactive) |
| COC(=O)c1cc(-c2ccc(Cl)c(Cl)c2)[nH]c(=O)c1C#N | -21.9% (inactive) |
| CC1(c2ccccc2)NC(=O)NC1=O (stereo not given) | -7.65% (inactive) |
| COc1cc2cc(c1Cl)N(C)C(=O)C[C@H](OC(=O)[C@H](C)N(C)C(C)=O)[C@]1(C)O[C@H]1[C@H](C)[C@@H]1C[C@@](O)(NC(=O)O1)[C@H](OC)C=C/C=C(\C)C2 | 5.9% (inactive) |
| NNc1ccccc1C(=O)O | -2% (inactive) |
| CC(C)(O)C#CC#CC(C)(C)O | -41% (inactive) |

| SMILES | growth inhibition |
| --- | --- |
| O=C(O)C(O)c1ccccc1 (stereo not given) | 11.3% (inactive) |
| C/C(O)=C(\C=N\C(N)=S)C(=O)Nc1ccccc1 | -2.45% (inactive) |
| O=C(O)c1ccnc(Br)c1 | -27.3% (inactive) |
| Cc1ccc(C(O)C2CC2)cc1 (stereo not given) | -21.6% (inactive) |
| O=c1cc2oc3cc(O)c(O)cc3c(-c3ccccc3O)c-2cc1O | 41% (inactive) |
| COc1cc2c3c(n(C)c(=O)c2cc1OC)-c1cc2c(cc1C3=O)OCO2 | -3.6% (inactive) |
| O=C1Cc2ccccc2C(=O)O1 | -5.15% (inactive) |
| NC(CSC(c1ccccc1)(c1ccccc1)c1ccccc1)C(=O)O (stereo not given) | -8.25% (inactive) |
| c1ccc(Cc2ccccc2)cc1 | -1.1% (inactive) |
| CC1(C)S(=O)(=O)OCCOS1(=O)=O | 7.35% (inactive) |
| CC(=O)c1ccc(C)c(N)c1 | -2.15% (inactive) |
| COc1nc(N)nc2c1ncn2C1OC(CO)CC1O (stereo not given) | 0.55% (inactive) |
| O=C1C=C(O)C(=O)C=C1O | -2.35% (inactive) |
| N#CC(=Nc1cccc(F)c1)C1=C(O)c2ccccc2C1=O | 20.5% (inactive) |
| CC(=O)OC(OC(C)=O)C1CCCO1 (stereo not given) | -2.95% (inactive) |
| c1ccc2c(N3CCCCC3)ncnc2c1 | 2.15% (inactive) |
| COc1cc2cc(OC(C)=O)c3cc4c(cc3c2c(OC)c1OC)OCO4 | -21.9% (inactive) |
| CCOc1ccc(/C=N/N=C(N)N)cc1OCC | -8.4% (inactive) |
| CCOC(=O)C(C#N)Cc1ccccc1 (stereo not given) | -1.6% (inactive) |
| CC(=O)Nc1cccc(NC(C)=O)n1 | 7.8% (inactive) |
